This passage reports Potency results from PubChem BioAssay (Tox21).

Inconclusive results are not listed. Where a call stands in place of a potency, no number is given. The source made the active and inactive calls. The call rests on the fitted dose curve. Positions of bridges follow the written chain, without caps; N, C: chain ends. Non-standard residues stand in square brackets, D forms with d. Residues, ends and D or L forms follow the SMILES beside them. ξ: configuration not given here. *: point of attachment. d(aThr) = C[C@@H](O)[C@@H](N)C(=O)O; ξThr(3R) = C[C@@H](O)C(N)C(=O)O; X3 = CC[C@@H](C)CCCCC(=O)*; dDab = NCC[C@@H](N)C(=O)O
Potency means the concentration at half of the fitted maximal effect.

The nature of one experiment: qHTS assay for small molecule agonists of the p53 signaling pathway - cell viability (AID 651633). Further: nearly all actives have a fitted effect of over 30% in size. Particulars: p53RE-bla HCT-116 viability, ATP luminescence, 16 h; series mostly up to 83.3 µM. The method in brief:
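Viability counter-read: CellTiter-Glo luminescence (30 min, room temperature) in the same p53RE-bla plates. These plates had been exposed to compounds for 16 h at 37 C.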
Background: In qHTS, concentration-response curves come from the screen itself.
As for `Cc1cc(O)c2c(c1)O[C@@]1(C)CC[C@H]3C(C)(C)CCCC34CO[C@@H]2[C@H]41` (some centres not stated), the Potency is 26.6 µM (active).
Same read-out and setting: as for `Cn1c(O)c(N=NC(N)=S)c2ccccc21`, the entry is “inactive”; as for `CCCC1([C@H](O)C/C=C/[C@H]2[C@H](O)CC(=O)[C@@H]2CCCCCCC(=O)OC)CCC1`, 29.8 µM (active).
With `C=C1C(=C/C=C2\CCC[C@]3(C)[C@@H]([C@H](C)CCCC(C)(C)O)CC[C@@H]23)C[C@@H](O)C[C@@H]1O`, the Potency was 21.1 µM (active).
On the same count and under the same terms, with `O=C(Nc1ccc(Br)cc1)c1cc(Br)c(Br)s1` the figure was 29.8 µM (active).

The nature of a further experiment: qHTS assay for small molecules that induce genotoxicity in human embryonic kidney cells expressing luciferase-tagged ATAD5 - cell viability (AID 651634). Further: nearly all actives have a fitted effect of over 25% in size. Particulars: HEK293T ATAD5-luc cells viability, CellTiter-Fluor, 15.5 h; series mostly up to 83.3 µM. The method in brief: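 After 15.5 hr incubation with compound at 37C, 5% CO2, HEK293T ATAD5-luciferase cells received CellTiter-Fluor reagent; fluorescence intensity was quantified following 30 min at 37C.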
For `COc1ccc(C2NC(=S)N3C(c4ccc(OC)c(OC)c4)NC(=S)N23)cc1OC` (configuration not stated), the Potency result was “inactive”.
In the case of `CC(CN(C)C)CN1c2ccccc2Sc2ccc(C(F)(F)F)cc21` (configuration not stated), the Potency entry is “inactive”.
On the same count and under the same terms, as for `C[C@@H]1CCC2[C@@H](C)[C@@H](O)O[C@@H]3O[C@@]4(C)CC[C@@H]1[C@@]23OO4` (some centres not stated), the figure is 13.3 µM (active); as for `CCc1ccc2c(c1)N(CC(C)CN(C)C)c1ccccc1S2` (configuration not stated), 33.5 µM (active).
Consider `CCCCCCCCCCCCCCCCCC[N+](C)(C)CCC[Si](OC)(OC)OC`, for which the Potency result was “inactive”.
The same measure, in the same setting: with `CCOC(=O)[C@H](CS)NCCN[C@@H](CS)C(=O)OCC` the entry was “inactive”; with `CC1(C)S[C@@H]2[C@H](NC(=O)[C@H](NC(=O)N3CCN(S(C)(=O)=O)C3=O)c3ccccc3)C(=O)N2[C@H]1C(=O)O`, “inactive”.
As to `CC1=C[C@H](O)CC(C)(C)[C@H]1/C=C/C(C)=C/C=C/C(C)=C/C=C/C=C(C)/C=C/C=C(C)/C=C/C1=C(C)C[C@@H](O)CC1(C)C`, the Potency entry was “inactive”.
In the case of `NCCC(=O)[N-][C@@H](Cc1cnc[nH]1)C(=O)O.[Zn]`, the Potency entry was “inactive”.
Regarding `C#C[C@]1(O)CC[C@H]2[C@@H]3CCC4=CCCC[C@@H]4[C@H]3C(=C)C[C@@]21CC`, the Potency result was “inactive”.
The same measure, in the same setting: with `C=C1C(=C/C=C2\CCC[C@]3(C)[C@@H]([C@H](C)/C=C/[C@H](C)C(C)C)CC[C@@H]23)C[C@@H](O)C[C@@H]1O` the entry was “inactive”; with `CC(=O)[C@@]1(O)CC[C@H]2[C@@H]3C=C(Cl)C4=CC(=O)CC[C@]4(C)[C@H]3CC[C@@]21C`, “inactive”; with `CC[C@@H](C)CCCCC(=O)N[C@H](CCN)C(=O)N[C@@H](C(=O)N[C@H](CCN)C(=O)N[C@@H]1CCNC(=O)C([C@@H](C)O)NC(=O)[C@@H](CCN)NC(=O)[C@@H](CCN)NC(=O)[C@@H](CC(C)C)NC(=O)[C@@H](Cc2ccccc2)NC(=O)[C@@H](CCN)NC1=O)[C@@H](C)O` (stereo partly drawn) (X3-[dDab][d(aThr)][dDab][dDab][dDab][dF][dL][dDab][dDab][ξThr(3R)]; lactam 4-C), “inactive”.
Still for that read-out and setting: with `COc1ccccc1N1CCN(CCCC(=O)c2ccc(F)cc2)CC1` the entry was “inactive”.
Same read-out and setting: with `CCC(=O)Oc1ccc2c(c1)CC[C@@H]1[C@@H]2CC[C@]2(C)[C@@H](OC(=O)CC)CC[C@@H]12` the entry was “inactive”; with `CC(=O)Oc1cc(C)c(OC(C)=O)c2ccccc12`, “inactive”; with `CC(C)(C)NC(=O)[C@H]1CC[C@H]2[C@@H]3CC=C4C=C(C(=O)O)CC[C@]4(C)[C@H]3CC[C@]12C`, “inactive”.
In the case of `Clc1ccc(COC(Cn2ccnc2)c2ccc(Cl)cc2Cl)c(Cl)c1` (configuration not stated), the Potency result was “inactive”.
Consider `CCCCC[C@H](O)/C=C/[C@H]1[C@H](O)CC(=O)[C@@H]1CCCCCCC(=O)O`, for which the Potency entry was “inactive”.
On the same count and under the same terms, with `CCOC(=O)C1=C(COCCN)NC(C)=C(C(=O)OC)C1c1ccccc1Cl` (configuration not stated) the entry was “inactive”; with `CN1CCN(CCCN2c3ccccc3Sc3ccccc32)CC1`, “inactive”; with `CN[C@@H]1[C@@H](O)[C@@H](O[C@@H]2[C@@H](O)[C@H](OC3OC(CN)=CCC3N)[C@@H](N)C[C@H]2N)OC[C@]1(C)O` (some centres not stated), “inactive”.
Take `CCC[C@@H]1C[C@@H](C(=O)N[C@@H]([C@H]2O[C@H](SC)[C@H](O)[C@@H](O)[C@H]2O)[C@H](C)Cl)N(C)C1`: the Potency entry was “inactive”.
On to `CCC[C@@]1(CCc2ccccc2)CC(O)=C([C@H](CC)c2cccc(NS(=O)(=O)c3ccc(C(F)(F)F)cn3)c2)C(=O)O1`, for which the Potency result is “inactive”.
Still for that read-out and setting: as for `CCCCCCC(=O)O[C@H]1CC[C@H]2[C@@H]3CCc4cc(O)ccc4[C@H]3CC[C@]12C`, the entry is “inactive”; as for `CCC(=O)OCC(=O)[C@@]1(OC(=O)CC)[C@@H](C)C[C@H]2[C@@H]3CCC4=CC(=O)C=C[C@]4(C)[C@@]3(F)[C@@H](O)C[C@@]21C`, “inactive”.
For `CC[C@]1(O)CC2CN(CCc3c([nH]c4ccccc34)[C@@](C(=O)OC)(c3cc4c(cc3OC)N(C)[C@H]3[C@@](O)(C(N)=O)[C@H](O)[C@]5(CC)C=CCN6CC[C@]43[C@@H]65)C2)C1` (some centres not stated), the Potency is 0.531 µM (active).
